High-throughput results as filed in PubChem BioAssay.
Shiga toxin inh = inhibitors of Shiga toxin in Vero cells; AID 2315; Vero cells, Shiga toxin protein synthesis inhibition reporter; 9.2% of 290,000 active; inhibition, % at 38.7 µM; in the data active = inhibition mostly above about 28%, no sharp cut-off; inactive = mostly below about 43%; note: 0% is about no effect
FBPA Giardia inh = Giardia lamblia aldolase inhibition; 0.71% of 290,000 active; Potency, µM (titrated, usually from 59.6 µM), for inactives: top-dose activity, negative = inhibition, usual class: inhibitors; A8B2U2; purified Giardia FBPA; AID 2451; note: potency is the fitted concentration of half-maximal effect; % is set by controls: 0 for no effect and ±100 for the full control effect; nearly all actives have a fitted effect of over 55% in size
Target sequence (A8B2U2 whole entry, looked up): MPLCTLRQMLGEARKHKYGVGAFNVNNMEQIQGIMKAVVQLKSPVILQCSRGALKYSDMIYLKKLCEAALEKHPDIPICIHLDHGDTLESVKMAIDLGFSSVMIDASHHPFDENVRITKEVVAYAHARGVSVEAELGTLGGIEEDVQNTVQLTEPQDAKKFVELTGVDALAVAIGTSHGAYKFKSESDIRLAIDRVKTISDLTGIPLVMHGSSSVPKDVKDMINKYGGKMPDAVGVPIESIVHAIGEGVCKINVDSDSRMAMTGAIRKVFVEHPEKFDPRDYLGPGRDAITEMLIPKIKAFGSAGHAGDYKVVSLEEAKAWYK
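40 nM FBPA preincubated 10 min at RT with compound (up to 57.5 uM final), then substrate plus GAPDH/TPI/NAD/arsenate coupling and diaphorase/resazurin added. Fluorescence read after 20 min at RT, 525/598 nm.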
RE007 growth inh = less growth of the S. pombe RE007 Vpr strain. S. pombe RE007 Vpr strain, BacTiter-Glo ATP luminescence, 24 h. 0.21% of 360,000 active. AID 651644. Potency, µM (top dose mostly 92.2 µM), for inactives: at the highest dose activity change, negative = less growth, actives largely listed as inhibitors; active = well fitted falling curve with a large enough effect; inconclusive = small, poorly fitted or top-dose-only effect; inactive = no such curve, though single readings can be large or run the other way; note: potency is the fitted concentration of half-maximal effect; % is set by controls: 0 for no effect and ±100 for the full control effect; nearly all actives have a fitted effect of over 50% in size
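Fission yeast RE007 carrying one integrated HIV-1 vpr copy, seeded at OD 0.01 in PMG+AL medium with 23 nL pinned compound. Grown 24 h at 30 degrees; viability read by BacTiter-Glo luminescence after 5 min.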
Tb PYK inh = T. brucei pyruvate kinase inhibition; Q57TT1; TbPYK enzyme, Kinase-Glo Plus ATP luminescence, 45 min; Potency, µM (titrated, usually from 76.8 µM), for inactives: at the highest dose activity, negative = inhibition, most hits filed as inhibitors; 0.12% of 410,000 active; note: potency is the fitted concentration of half-maximal effect; % is set by controls: 0 for no effect and ±100 for the full control effect; nearly all actives have a fitted effect of over 50% in size
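T. brucei PYK with substrate was exposed to pin-transferred compounds across a concentration series, then started with 130 uM ADP (final). After 45 min at room temperature, Kinase-Glo Plus luminescence was read, normalized and curve-fitted.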
CHX counter = counter-screen for Shiga toxin inhibitors: cycloheximide protein synthesis inhibition; max response, %; AID 2314; 12% of 300,000 active; cell reporter, cycloheximide protein synthesis inhibition counterscreen; in the data active = max response mostly above about 13%, no sharp cut-off; inactive = mostly below about 14%; note: read at 38.3 µM for the half of the compounds with a filed dose; 0% is about no effect
LmPK inh = inhibitors of Leishmania mexicana pyruvate kinase | Q27686 | purified LmPK, Kinase-Glo ATP luminescence, 1 h | Potency, µM (doses to about 57.5 µM), for the others: at the top dose activity change, negative = inhibition, most hits filed as inhibitors | 0.37% of 290,000 active; note: potency is the fitted concentration of half-maximal effect; % is set by controls: 0 for no effect and ±100 for the full control effect
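Purified LmPK (0.1 nM) converted ADP (0.1 mM) to ATP with PEP (0.5 mM) in imidazole buffer pH 7.2 with KCl and MgCl2, 1 h at room temperature. ATP was read by Kinase-Glo luminescence; data normalized to uninhibited and no-enzyme controls.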
The depositor's hits bear a star; i = inactive; ? = inconclusive; / = not tested or not shown; [ ] = dose if it differs, or a comment. Many of the other results were omitted from the sample, so hits are more common in it than they were. Unless noted, calls come from the whole dose curve; as a rule, active = well fitted curve in the direction sought with a large enough effect; inconclusive = small, poorly fitted or top-dose-only effect, or another doubt; inactive = no such curve, though single readings can be large; an effect the other way counts as inactive or inconclusive.

SMILES | Shiga toxin inh | FBPA Giardia inh | RE007 growth inh | Tb PYK inh | CHX counter | LmPK inh
Cc1ccc(S(=O)(=O)N2CCCCC2)cc1NC(=O)c1ccc2ccccc2n1 | 47* | -20% | 0% | -1% | 46* | -2%
CCCCN1C(=O)CCC(C(=O)O)C1c1ccc([N+](=O)[O-])cc1 (stereo not drawn) | -11 | 8% | 22% | 0% | 0 | 5%
Cc1cc(C(=O)CN2C(=O)NC3(CCCCC3C)C2=O)c(C)n1Cc1cccs1 (stereo not drawn) | 75* | -1% | -5% | -9% | 101* | 8%
Cc1ccc2nc(-c3cc(-c4ccccc4)no3)cn2c1 | 114* | 0% | -5% | 0% | 49* | -3%
COc1ccc(-c2cc(-c3ccc(OC)cc3)[nH]n2)cc1 | 40 | -7% | -24% | 1% | 35* | 16%
Cc1ccc(C(=O)CSc2ccc(-c3ccccc3)nn2)cc1 | 9 | 1% | -17% | -1% | 10 | 6%
CSc1ccccc1OCc1cc(C(=O)N(Cc2nccn2C)C(C)C)no1 | 37 | / | -18% | 4% | 29* | -3%
COc1ccc(S(=O)(=O)c2c(O)cc(C)c(NS(=O)(=O)c3ccccc3)c2C)cc1 | -3 | -4% | 0% | 0% | 1 | 5%
COc1ccc(NC(=O)CSc2nc(C)cc(C)n2)cc1 | -22 | 1% | 20% | -6% | -7 | 0%
COc1cc(/C=C/c2ccc3cccc(OC)c3n2)c(OC(C)=O)c([N+](=O)[O-])c1 | -2 | -4% | -14% | 2% | -3 | 0%
CSc1ncc(Cl)c(C(=O)N(Cc2ccc(C(C)C)cc2)C2CCS(=O)(=O)C2)n1 (stereo not drawn) | / | / | / | -7% | / | /
Cc1cccc(Nc2cc(C)c3c(O)cccc3n2)c1C | 92* | -15% | 1% | 1% | 32* | -1%
COC(=O)c1ccc(/C=N/n2c(C)nc3ccccc3c2=O)cc1 | 41* | -1% | / | -3% | 21* | 4%
CC(C)c1onc(C(=O)Nc2cccc(Cl)c2)c1[N+](=O)[O-] | 35 | -11% | -9% | 9% | 25* | 2%
O=C(COc1ccc(C2SCCS2)cc1)NNC(=O)C(Cl)Cl | 48 | 21% | 19% | 2% | 22* | 5%
Cn1cc(Br)c(NS(=O)(=O)c2ccc(Cl)s2)n1 | -4 | 4% | -8% | -4% | 7 | -8%
CN(CC(=O)Nc1cccc(F)c1)C(=O)CCNC(=O)c1ccc(Br)cc1 | 36 | / | -2% | 0% | 22* | -1%
CC(=O)NCCN1C(=O)S/C(=C\c2cccs2)C1=O | 10 | 0% | -1% | -4% | 14 | -2%
CC[n+]1cccc(-c2nc3ccccc3s2)c1 | 57 | -1% | -8% | -6% | 39* | 1%
Cc1c(C(=O)N2C[C@@H](C)O[C@@H](C)C2)oc2c(F)cccc12 | 70* | 0% | -24% | 7% | 40* | 2%
Cc1ccc(-c2cc(C(=O)NCc3cccnc3)no2)cc1 | 50* | 3% | 0% | 1% | 53* | 0%
Cc1c(Cl)cccc1NC(=O)CCn1nc(C)c2c(C)n(-c3ccccc3)nc2c1=O | / | / | / | 3% | / | /
CCC(=O)c1cc(-c2nc3ccccc3n2C)n(C)c1 | 13 | 0% | 13% | 1% | 1 | 5%
COc1ccc(CCNC(=O)C2Cc3ccccc3C(=O)O2)cc1 (stereo not drawn) | -12 | 10% | -1% | 3% | 15 | -1%
Cc1cc(C)c2c(=O)cc(C(=O)Nc3sc4c(c3C(=O)NCC3CCCO3)CCCC4)oc2c1 (stereo not drawn) | / | / | / | -1% | / | /
SMILES | Shiga toxin inh | FBPA Giardia inh | RE007 growth inh | Tb PYK inh | CHX counter | LmPK inh
O=C(/C=C/c1ccccc1Cl)NC1CCCCC1 | 27* | 6% | 2% | -12% | 33* | -14%
Cc1cccc(N2C(=O)/C(=C/c3ccccn3)SC2=S)c1 | -2 | 1% | -13% | 0% | 1 | 5%
Cc1n[nH]c(=O)c2c(NC(=O)CSc3nncs3)oc(C)c12 | / | / | 9% | -10% | / | /
COCCn1c(C)cc(C(=O)COc2cccnc2[N+](=O)[O-])c1C | 53* | ? | -6% | 1% | 32* | 0%
Cc1cc(-c2ccccc2)nc(N/N=C/c2ccccc2)n1 | 55* | -8% | ? | -13% | 32* | 1%
COc1ccc(/C=C2/C(=N)N3N=C(CC(=O)N4CCCC4)SC3=NC2=O)cc1OC | -6 | ? | 11% | 3% | -4 | 11%
COc1ccc(-c2csc3nc[nH]c(=O)c23)cc1 | 18 | 0% | 15% | 3% | 2 | -3%
O=C(CCCCCNC(=O)N1CCn2c1nc1ccccc12)NCc1ccccc1Cl | 8 | 7% | -7% | -1% | -2 | 3%
O=C1CC(Cc2ccccc2)C(=O)N1c1ncccn1 (stereo not drawn) | 103* | 2% | 10% | -2% | 53* | 5%
CC(=O)N1CCN(C(=O)CCNC(=O)c2ccc(Br)cc2)CC1 | / | / | 2% | 5% | / | /
Nc1c(-c2cccc(Cl)c2)cnc2c(-c3ccccc3)cnn12 | 64* | 5% | -12% | -1% | 45* | 7%
O=C(Oc1csc(=S)n1C(=O)c1ccccc1)c1ccccc1 | -25 | 8% | 136% | ? | -4 | -22%
CN(Cc1ccccc1)S(=O)(=O)c1nnc(NC(=O)c2cccc(Cl)c2)s1 | / | / | / | 0% | / | /
CCCC[C@]12Cc3cc(OC)c(OC)cc3C(O1)C1=C(O2)C(=O)c2ccccc2C1=O | i | ? | / | / | -2 | -5%[11.5 µM]
O=C(CSCc1ccccc1Br)Nc1ccccc1 | 18 | 2% | -13% | 7% | 27* | -8%
N#C/C(=N\Nc1ccccc1)C(=N)N1CCOCC1 | 41* | -6% | 2% | 2% | 30* | -6%
Cc1ccc(-c2cc(N)n3nc(-c4ccc(C)cc4)cc3n2)cc1 | 19 | 1% | -12% | 4% | -1 | -2%
CN1CCN(C(=O)/C=C/c2cccc(Cl)c2)CC1 | 20 | -2% | -16% | 5% | 17* | 2%
Cc1ccc(C(=O)NCCCN2CCOCC2)cc1 | / | / | 0% | -1% | / | /
Cc1nn(C)c(C)c1CNC(=O)Nc1ccc(Cl)cc1 | 145* | 0% | 4% | 0% | 73* | -3%
C[C@@H]1CCCCO[C@@H](CN(C)S(=O)(=O)c2cn(C)cn2)[C@@H](C)CN([C@H](C)CO)C(=O)c2cc(N(C)C)ccc2O1 | / | / | -4% | -6% | / | /
OC[C@@H]1CN(Cc2ccco2)C[C@H](n2cnc3c(Nc4ccccc4)ncnc32)O1 | / | / | 15% | -9% | / | /
Cc1ccccc1NC(=O)/C(C#N)=C/c1ccc(-c2ccc(Cl)c(C(=O)O)c2)o1 | 15 | 14% | 1% | 4% | 12* | 6%
O=C(COC(=O)c1ccccc1Br)NCC1CCCCC1 | / | / | 23% | 2% | / | /
O=C(CSCc1ccc(Br)cc1)N1CCCC1 | 27 | 0% | -3% | 2% | 25* | 1%
CC1(c2ccccc2Br)NC(=O)N(CC(=O)NC2CCCCC2)C1=O (stereo not drawn) | / | / | 3% | -3% | / | /
N/C(=N\N=C\c1ccc(O)cc1)c1nonc1N | 58 | 3% | -3% | -16% | 30* | ?
CCOc1ccc(-c2nnn(CC(=O)c3ccc4c(c3)OCCO4)n2)cc1OCC | 18 | -3% | 3% | 1% | 34* | -1%
